An excerpt weighted towards active compounds, which were near 4.8% of everything screened.
ALR inh: blocks human ALR sulfhydryl oxidase activity; hit rate 3.8% among 290,000; inhibition, % (no concentration beside the values); purified ALR, DTT oxidation, H2O2 HRP-luminol luminescence;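 active = mean replicate inhibition above about 79%, with every replicate also reaching it, limit read from the data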
Target sequence (P55789 whole entry, looked up): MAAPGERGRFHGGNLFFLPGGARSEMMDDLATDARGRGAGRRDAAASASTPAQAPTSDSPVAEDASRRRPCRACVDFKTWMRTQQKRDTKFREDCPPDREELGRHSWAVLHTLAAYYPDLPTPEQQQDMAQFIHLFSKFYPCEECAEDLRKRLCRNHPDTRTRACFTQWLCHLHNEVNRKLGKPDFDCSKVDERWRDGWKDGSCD
Mot1-301 SUMO: blocks SUMOylation pathway, rescuing yeast Mot1-301 growth | S. cerevisiae Mot1-301 growth rescue, ATP luminescence, 38.5C; percent above DMSO median, 100 means doubled | AID 2716 | growth rescue, % at 18.8 µM | hit rate 1% among 320,000;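 active = every valid replicate shows activation above 250% relative to neutral control wells; inactive = the rest, any valid replicate at or below 250%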;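 also: OY570 slx delta 5 strain wells were the positive control but not used for scaling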
AI-2 QS modul: Vibrio harveyi AI-2 quorum sensing modulation | Vibrio harveyi JMH597 AI-2 luminescence/OD600 ratio, 9 h; stronger effect = lower value; strain lacks LuxN and CqsS sensors; 0 = neutral-control median | activity change, % at 7.5 µM | AID 2094 | hit rate 0.4% among 300,000; in the data active = activity change below about -75%, passing the limit was not always enough;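 also: luminescence divided by OD600 gain over 9 h not by final OD600 alone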
HIF activator: HIF pathway transcriptional activation | activation, % at 7.5 µM (by protocol) | U2OS HRE-luciferase reporter, luminescence; normalized: DMSO 0%, desferrioxamine 100% | hit rate 0.32% among 300,000;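 active = mean activation of at least 10% of the iron chelator positive control signal, with at least half of replicates also reaching 10%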
Yeast Mot1 SUMO: yeast SUMO pathway inhibition in dose response. AID 493004. growth activity, percent, % at 42 µM. shares compounds with Mot1-301 SUMO. S. cerevisiae Mot1-301 galactose growth, ATP luminescence, 24 h; -100 = growth of slx-deleted rescue strain. 2,300 tested, under 10 active;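 active = Signal drops as the depositor expects, and the fitted half-maximal dose is no more than ten times the top valid tested dose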;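 also: more negative values mean stronger growth rescue toward the control strain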
* marks the source's active call; other numbers are inactive results; . = no result shown; + = active, no number.

SMILES	ALR inh	Mot1-301 SUMO	AI-2 QS modul	HIF activator	Yeast Mot1 SUMO
Nc1nnnn1CC(=O)N/N=C/c1cccs1	4	627*	15	0	0
C/C(=N\NC(=O)CSc1nc2ccccc2o1)c1cccc(O)c1	.	-10	5	0	.
COc1ccc(CN2CCN(C(=O)c3cc(-c4cccnc4)nc4ccc(Cl)cc34)CC2)c(OC)c1OC	1	510*	-9	-1	0
CC1(C)C=C(c2ccc(O)cc2)CC(C)(C)N1	48	660*	20	1	1
CN(C(=O)C1CCCO1)c1nnc(-c2cnccn2)s1 (configuration not stated)	1	519*	11	5	0
CCOc1ccccc1NC(=O)CSc1nc(N)c(C#N)cc1C#N	-3	+	16	0	1
O=C(CN1CCN(c2ccc(Cl)cc2)CC1)Nc1ccc(F)cc1	11	-9	23	0	.
Cc1ccc(OCC(=O)NN2C(=O)c3ccccc3C2=O)c(C)c1	4	436*	0	0	1
Cc1sc2ncnc(N3CCC(C(=O)NNC(=O)COc4ccccc4F)CC3)c2c1C	2	422*	.	1	0
CCn1nc(C(=O)OCc2cccc(S(=O)(=O)N(C)C)c2)c2ccccc2c1=O	.	850*	20	0	-1
O=C(Cn1c(=O)oc2cc(S(=O)(=O)N3CCCCC3)ccc21)N1CCc2ccccc21	.	16	-10	0	.
COc1cc(CC(=O)N2CCN(S(=O)(=O)c3ccc(C)cc3)CC2)cc(OC)c1OC	5	-4	.	.	.
Cc1cc(OCC(=O)NCC2CCC(C(=O)O)CC2)c2c(C)c(C)c(=O)oc2c1 (configuration not stated)	.	358*	1	0	1
Cc1cc(Oc2ccc(N)cn2)cc(C)c1Cl	8	-12	-15	0	.
CC(C(=O)Nc1ccccc1-c1ccccc1)N1CCN(Cc2ccccc2)CC1 (configuration not stated)	-17	528*	8	0	0
CC(=O)c1cccc(NC(=O)CNC(=O)c2sc3ccccc3c2Cl)c1	-9	664*	13	0	1
O=C(c1ccco1)N1CCN(C2CC(=O)N(c3ccc(F)c(Cl)c3)C2=O)CC1 (configuration not stated)	4	551*	15	-1	-1
O=C(CN(C(=O)CCC(=O)Nc1nccs1)c1ccc(F)cc1)NCc1ccccc1	0	177	9	0	.
Cc1cccc(C(=O)Nc2cc(S(=O)(=O)N3CCOCC3)ccc2N2CCCCC2)c1	.	-12	.	.	.
COC(=O)/C(N=Nc1c(C)n(C)n(-c2ccccc2)c1=O)=C(\C)O	72	-3	18	0	.
COc1ccc(CNC(=S)Nc2ccc3nc(N4CCN(C)CC4)cc(C)c3c2)cc1	-17	-17	12	1	.
CN(CCCS(=O)(=O)[O-])c1ccc(/C=C/c2ccc3ccccc3[n+]2C)cc1	16	2	9	-29	.
CC(=O)c1ccc(S(=O)(=O)NCC(=O)Nc2nc3ccccc3[nH]2)cc1	37	-8	.	.	.
COC(=O)c1cc(N=Nc2c(C)[nH]c3ccccc23)cc(C(=O)OC)c1	-10	945*	24	0	0
CCc1ccc(CN(C)CCc2ccccn2)cc1	2	11	13	0	.
SMILES	ALR inh	Mot1-301 SUMO	AI-2 QS modul	HIF activator	Yeast Mot1 SUMO
CCOC(=O)C1(CCCc2ccccc2)CCN(C(=O)c2cc(C)nn2CC)CC1	0	-13	2	-1	.
Nc1cc(Cl)ccc1N1CCOCC1	6	465*	9	0	1
Cc1ccc(N2C(=O)CSC2c2cccnc2)c(Cl)c1 (configuration not stated)	.	76	-1	1	.
O=C(CN1C(=O)NC2(CCCc3ccccc32)C1=O)NCc1cccs1 (configuration not stated)	.	7	.	.	.
Cc1cc(C(=O)N/N=C/c2ccc3c(c2)OCO3)c2ccccc2n1	-21	856*	10	3	0
Nc1cc(N2CCOCC2)c(Cl)cc1[N+](=O)[O-]	.	0	11	0	.
Cc1nnc(SCC(=O)NC(C)(C)C)n1NCc1ccc(Cl)cc1	.	785*	22	.	0
Cc1cccc(OCC(=O)Nc2nccs2)c1C	21	-1	15	-1	.
